From PubChem BioAssay (EPA / NIEHS) come the findings set out here.

The structures appear in SMILES notation. Inconclusive results are not listed. Some structures have more than one record in an assay (separate samples or runs), and their calls can disagree. Calls of active or inactive are those of the source. Rule for the calls: active = hit-call score of the fitted dose curve at least 0.9, where 1 is the maximum; inconclusive = response in the unintended direction; inactive = score below 0.9.

Read-out in the test: Cytochrome P450 2B6 (Homo sapiens) (UniProt P20813)
The experiment in a line: CLD_CYP2B6_6hr: CellzDirect (CLD) Gene Expression Assay for xenobiotic metabolism (CYP2B6) at 6 hours (AID 2283677).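 Note: actives raise CYP2B6 transcript above DMSO baseline so AC50 marks an inducer.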 The protocol:
CLD_6hr is a cell-based, multiplexed-readout assay that uses hepatocyte, a human liver primary cell, with measurements taken at 6 hours after chemical dosing in a 96-well plate.CLD_CYP2B6_6hr is one of 16 assay component(s) measured or calculated from the CLD_6hr assay. It is designed to make measurements of mRNA induction, a form of inducible reporter, as detected with chemiluminescence signals by Quantitative Nuclease Protection Assay (qNPA) technology.Data from the assay component CLD_CYP2B6_6hr was analyzed at the endpoint, CLD_CYP2B6_6hr, in the positive analysis fitting direction relative to DMSO as the negative control and baseline of activity. Using a type of inducible reporter, gain-of-signal activity can be used to understand changes in the reporter gene as they relate to the gene CYP2B6. Furthermore, this assay endpoint can be referred to as a primary readout. To generalize the intended target to other relatable targets, this assay endpoint is annotated to the cyp intended target family, where subfamily is xenobiotic metabolism.
Human hepatocyte cultures were treated daily for two consecutive days with fresh dosing solutions containing appropriate concentrations of the 320 ToxCast chemicals (chemical identities were blinded to CellzDirect and other ToxCast collaborators), vehicle control (0.2% DMSO), and positive control inducers as summarized in Table 1. Due to the large number of treatment groups and chemicals examined, the ToxCast chemicals were divided into two groups (spanning two independent cultures of hepatocytes from separate donor preparations (Hu778: ToxCast plates 1 and 2; Hu776: ToxCast plates 3 and 4). Each preparation of human hepatocyte cultures was treated with respective vehicle control, medium only control, set of six positive controls/reference chemicals for the five hepatic receptor pathways, and a subset of eight of the ToxCast chemicals (indoxacarb, pyrithiobac-sodium, norflurazon, cyhalofop-butyl, methomyl, thiram, acetochlor, and propiconazole). These replicate data, coupled with internal replicates designed within the blinded ToxCast chemical library, provided additional data to evaluate interindividual differences between hepatocyte preparations and their potential impact on chemical profiles.Cell morphology and integrity were evaluated using phase-contrast microscopy as an indicator of hepatocyte cell health (Tyson & Green, 1987). Cultures for each treatment group (i.e., media, vehicle [0.2% DMSO], positive control inducers [multiple concentrations], and the ToxCast chemicals [multiple concentrations]) were observed and cell morphology was assessed relative to vehicle control cultures at each harvest time point (0, 6, 24, or 48 h). […] Images were evaluated at the conclusion of the study to assess changes in cell integrity and account for the effects of chemical exposure on uncharacteristic changes in concentration-dependent gene expression profiles. The results from these determinations of apparent cytotoxicity were annotated (yes/no) alongside the corresponding qNPA data for reference.At the conclusion of each treatment period, hepatocyte cultures (96-well) were washed with 1 volume of HBSS, lysed by addition of 25 ul ArrayPlate lysis buffer (HTG, Tucson, AZ), and 70 ul/well of Denaturation Oil, denatured by incubation at 95C for 10 min, and frozen at approximately -70C until analysis by nuclease protection assay (qNPA) (Roberts et al., 2007). For qNPA analysis, cell lysates were thawed at 50C for approximately 30 min, qNPA probes were added, and samples were incubated at 95C for 10 min to begin the detection process by denaturing the target RNA, dissociating the duplexes and secondary structure hybridization. At the conclusion of the hybridization period, S1 nuclease reagent was added to each sample to digest all nonprotected nucleotides at 50C for 60-90 min. […]
In the case of `CN(C)C(=O)Nc1ccc(Cl)c(Cl)c1`, the AC50 was 4.6 µM (active).
On to `CCCCOC(=O)C(C)Oc1ccc(Oc2ccc(C(F)(F)F)cn2)cc1` (configuration not stated), for which the outcome was inactive.
Consider `CCCN(CCC)c1c([N+](=O)[O-])cc(C(F)(F)F)c(N)c1[N+](=O)[O-]`, for which the AC50 was 0.752 µM (active).
With `COC(=O)c1ccccc1S(=O)(=O)NC(=O)Nc1nc(OC(F)F)cc(OC(F)F)n1`, the result was inactive.
In the case of `CCCCC(CC)CN1C(=O)C2C3C=CC(C3)C2C1=O` (configuration not stated), the AC50 is 4.33 µM (active).
Same read-out and setting: as for `CC(C)(C)[C@@H](O)[C@@H](Cc1ccc(Cl)cc1)n1cncn1`, the figure is 1.73 µM (active).
As to `COC(=O)c1c(Cl)nn(C)c1S(=O)(=O)NC(=O)Nc1nc(OC)cc(OC)n1`, the outcome was inactive.
On to `CCCN(CCC)C(=O)SCC`, for which the AC50 was 0.165 µM (active) and the molecule was called inactive.
Turning to `S=C(S)NCCNC(=S)S.[Mn+2].[S-]C([S-])=NCCN=C([S-])[S-].[Zn+2]`, the AC50 is 2.55 µM (active).
On the same count and under the same terms, the same measure for `CC1(C)C(C=C(Cl)Cl)C1C(=O)OCc1cccc(Oc2ccccc2)c1` (configuration not stated): 0.083 µM (active).
For the molecule `COC(=O)c1ccccc1C(=O)O`, the outcome was inactive.
On to `CCN(Cc1c(F)cccc1Cl)c1c([N+](=O)[O-])cc(C(F)(F)F)cc1[N+](=O)[O-]`, for which the AC50 was 0.419 µM (active).
The same measure, in the same setting: as for `CCCCCOC(=O)COc1cc(N2C(=O)C3=C(CCCC3)C2=O)c(F)cc1Cl`, the figure is 20 µM (active); as for `c1ccc2[nH]c(-c3cscn3)nc2c1`, 10.2 µM (active).
On to `COC(=O)c1ccc(CNS(C)(=O)=O)cc1S(=O)(=O)NC(=O)Nc1nc(OC)cc(OC)n1`, for which the outcome was inactive.
For the molecule `COC(=O)c1ccc(I)cc1S(=O)(=O)NC(=O)Nc1nc(C)nc(OC)n1`, the AC50 is 0.397 µM (active).
The same measure, in the same setting: as for `CCOC(=O)NCCOc1ccc(Oc2ccccc2)cc1`, the figure is 3.97 µM (active); as for `CC(C)(c1ccc(O)cc1)c1ccc(O)cc1`, 14.2 µM (active).
On to `c1ccc(Nc2ccccc2)cc1`, for which the AC50 is 9.66 µM (active).
On the same count and under the same terms, the same measure for `CCCCC(CC)COC(=O)c1ccccc1C(=O)O` (configuration not stated): 4.36 µM (active); for `CCOC(=O)COc1cc(-n2ncc(C(F)(F)F)c(C)c2=O)c(F)cc1Cl`: 2.49 µM (active); for `COC(=O)c1cccc(C)c1S(=O)(=O)NC(=O)Nc1nc(OCC(F)(F)F)nc(N(C)C)n1`: 8.96 µM (active).
For `C#CCOC(=O)[C@@H](C)Oc1ccc(Oc2ncc(Cl)cc2F)cc1`, the AC50 was 0.000426 µM (active).
On to `CSC(=O)c1cccc2nnsc12`, for which the result was inactive.
In the case of `Oc1ccc(C(c2ccc(O)cc2)C(Cl)(Cl)Cl)cc1`, the molecule was classed as inactive.
On to `CCC(C)OC(=O)N1CCCCC1CCO` (configuration not stated), for which the result was inactive.
Take `CCCCOCCOCCOCc1cc2c(cc1CCC)OCO2`: the concentration at half-maximal activity (AC50) is 1.27 µM (active).
For the molecule `CCOC(=O)C(C)Oc1ccc(Oc2cnc3cc(Cl)ccc3n2)cc1` (configuration not stated), the call was inactive.
Regarding `CCCCCCC(C)OC(=O)COc1nc(F)c(Cl)c(N)c1Cl` (configuration not stated), the molecule was called inactive.
On the same count and under the same terms, as for `COc1nc(C)nc(NC(=O)NS(=O)(=O)c2ccccc2OCCCl)n1`, the entry is “inactive”.
On to `CCN(CC)C(=O)c1cccc(C)c1`, for which the AC50 was 2.38 µM (active).
Take `CCCCOC(=O)[C@@H](C)Oc1ccc(Oc2ccc(C(F)(F)F)cn2)cc1`: the molecule was classed as inactive.
For the molecule `CCSC(=O)N(CC(C)C)CC(C)C`, the AC50 was 3.55 µM (active).
The same measure, in the same setting: as for `C=CCOC(Cn1ccnc1)c1ccc(Cl)cc1Cl` (configuration not stated), the figure is 0.0186 µM (active); as for `COC(=O)CSc1cc(N=c2sc(=O)n3n2CCCC3)c(F)cc1Cl`, 1.82 µM (active).
Consider `CCOC(=O)C(C)Oc1ccc(Oc2nc3ccc(Cl)cc3o2)cc1` (configuration not stated), for which the result was inactive.
